Data reported in PubChem BioAssay (NCATS).
Results filed as inconclusive are left out. Values without a mark were called inactive. Calls come from the whole dose curve; as a rule, active = well fitted inhibition curve with a large enough effect; inconclusive = small, poorly fitted or top-dose-only effect; inactive = flat fitted curve, though single readings scatter.

Each compound was assayed on Zika virus NS2B-NS3 protease (assay: Primary screen GU AMC qHTS for Zika virus inhibitors (AID 1347154;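 note: 0% = no-inhibitor control and -100% = no-enzyme control; nearly all actives have a fitted effect of over 70% in size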)). Conditions: Zika NS2B-NS3 unlinked protease, AMC fluorogenic substrate; series mostly up to 54.1 µM; activity change, negative = inhibition: at the top concentration.
Method in brief: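 Unlinked Zika NS2B hydrophilic domain–NS3 protease complex at 25 nM in 10 mM Tris-HCl pH 8.0, 0.01% Tween 20, with an AMC peptide substrate. Fluorescence change (340/450 nm) over 15 min at room temperature, normalized to controls, fitted to 4-parameter Hill.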

Compound | activity change, negative = inhibition
COCCOCCO | -6.81% [at 104 µM]
CC(O)CN1CCN(CC(=O)[O-])CCN(CC(=O)[O-])CCN(CC(=O)[O-])CC1.[Gd+3] (centres undefined) | -1.53%
CCC1(CCC(C)C)C(=O)NC(=O)NC1=O | 3.05% [at 104 µM]
O=[N+]([O-])c1ccc([As](=O)(O)O)cc1 | -3.68%
C=C[C@@H]1CN2CCC1C[C@@H]2[C@@H](O)c1ccnc2ccccc12 (some centres undefined) | -11.8%
NC1=NC(=O)N2CC12 (centres undefined) | 17.3%
CCOP(=O)(OCC)C(C)NC(=O)N(CCCl)N=O (centres undefined) | 12.6%
C[C@]12CC[C@@H]3[C@@H](CCC4=CC(=O)CC[C@@H]43)[C@@H]1CC[C@@H]2OC(=O)CCc1ccccc1 | 5.7%
COC(=O)c1cncn1C(C)c1ccccc1 (centres undefined) | -2.58%
CCOCCOC(C)=O | -1.17% [at 104 µM]
O=S(=O)(CC1CS1)c1ccc(Oc2ccccc2)cc1 (centres undefined) | -4.37%
Cc1nc(-c2ccc(-c3ccc(C(=O)N4CCc5cc6c(cc54)C4(CCN(C)CC4)CO6)cc3)c(C)c2)no1 | 24.4%
O=C(Nc1ccccc1-c1ccc(Cl)cc1)c1cccnc1Cl | -2.22% [at 104 µM]
C[C@]12CC[C@H](O)CC1=CC[C@H]1[C@H]3CCC(=O)[C@@]3(C)CC[C@@H]12 | 1.11%
ClC1=C(Cl)[C@]2(Cl)[C@@H]3[C@@H]4C[C@@H]([C@H]5O[C@@H]45)[C@@H]3[C@@]1(Cl)C2(Cl)Cl | -12.5% [at 104 µM]
C[C@]12CCC(=O)C(O)=C1CC[C@@H]1[C@H]3CCC(=O)[C@@]3(C)CC[C@@H]12 | -7.44%
CC(O)=C(C#N)C(=O)Nc1cc(Br)ccc1Br | -9.8%
Cc1ccc(Cl)c(O)c1 | 1.71%
COc1ccc2c(c1)[C@]13CCCCC1C(C2)N(C)CC3 (some centres undefined) | 2.49%
